Measurements reported in ChEMBL document CHEMBL3988442, “University of Dundee, Small-Polar-MMV Screening Library” (2021).

molecular target: T1, Tyrosyl-tRNA synthetase, putative (Trypanosoma cruzi (strain CL Brener)) (UniProt Q4DSP6); assay: Trypanosoma cruzi tyrosyl tRNA synthetase (TcYRS) SOP; format: functional; set-up: scale not given: direction of the effect not stated beside the values; settings: 30 µM
T1 sequence (whole entry): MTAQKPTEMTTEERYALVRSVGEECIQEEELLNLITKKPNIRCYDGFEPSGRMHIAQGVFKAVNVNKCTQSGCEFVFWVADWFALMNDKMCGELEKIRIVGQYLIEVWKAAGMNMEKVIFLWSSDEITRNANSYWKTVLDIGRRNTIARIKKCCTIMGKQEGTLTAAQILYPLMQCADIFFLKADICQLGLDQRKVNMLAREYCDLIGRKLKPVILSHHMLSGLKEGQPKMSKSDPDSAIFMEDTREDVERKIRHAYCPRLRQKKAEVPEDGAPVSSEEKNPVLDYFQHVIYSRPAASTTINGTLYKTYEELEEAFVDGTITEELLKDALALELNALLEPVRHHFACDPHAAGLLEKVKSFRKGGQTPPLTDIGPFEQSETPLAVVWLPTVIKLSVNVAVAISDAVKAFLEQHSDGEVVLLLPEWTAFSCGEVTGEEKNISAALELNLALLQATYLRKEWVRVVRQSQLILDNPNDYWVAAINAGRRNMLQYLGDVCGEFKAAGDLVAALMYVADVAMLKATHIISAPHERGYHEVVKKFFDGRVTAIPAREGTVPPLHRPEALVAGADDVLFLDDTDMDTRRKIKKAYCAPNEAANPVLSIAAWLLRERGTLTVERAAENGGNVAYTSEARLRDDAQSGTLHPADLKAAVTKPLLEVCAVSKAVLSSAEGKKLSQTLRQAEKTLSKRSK

| Compound | Percent Effect [%] |
| --- | --- |
| O=C(c1ccn[nH]1)N1CCCC(n2cncn2)C1 (stereo not given) | 15.2 |
| CN(c1ccncn1)C1CC2(CCN(C(=O)c3cccs3)C2)C1 (stereo not given) | -6.49 |
| CCC1(CO)CCCN(c2ncccc2C#N)C1 (stereo not given) | 0 |
| CCN(CC)C(=O)c1ccn(COc2cc(C)cc(C)c2)n1 | 12.8 |
| CCCS(=O)(=O)NCC1CCOc2ccccc2C1 (stereo not given) | 6.17 |
| Cc1ccc(C2CSCCN2C(=O)C2=CCCC2)o1 (stereo not given) | 6.17 |
| CC(C)c1nc(C(=O)N2CCOCC2CC(=O)c2ccco2)c[nH]1 (stereo not given) | 0 |
| Cc1nn(C)c(N2CCOCC2)c1CNC1CCc2ccccc2C1 (stereo not given) | 16.5 |
| CNc1nc(C(=O)N2CCCC(c3nccn3CC3CCC3)C2)cs1 (stereo not given) | -22.5 |
| Cc1cc(Nc2nc(C)cs2)nc(C2CCCCN2CCO)n1 (stereo not given) | 11.7 |
| N#Cc1cccc(CN2CC[C@@H]3[C@@H]2CC(=O)N3Cc2cccnc2)c1 | 11.5 |
| O=C(NCCNc1ncccn1)N1CCSCC1 | 16.1 |
| CN(C)CCn1c(=O)oc2ccc(NC(=O)C3CCCO3)cc21 (stereo not given) | 11.1 |
| CC(NC(=O)C1=NN(C)C(=O)CC1)c1ccc(Cl)cc1Cl (stereo not given) | 20 |
| CCn1c(=O)nc2n1C(=O)N(c1cccc(Cl)c1)C2 | 15.4 |
| O=C(c1ccc(Cl)o1)N1CCCN(Cc2cscn2)CC1 | 14.1 |
| CC(N(C)Cc1nc2c(cnn2C)c(=O)[nH]1)C(C)(C)C (stereo not given) | 3.66 |
| CCc1noc(C2CCCCN2C(=O)c2nnc3ccccc3n2)n1 (stereo not given) | 17.9 |
| Cc1cccc(N2CCN(C(=O)CN3CCN(CCO)CC3)CC2)c1 | 21 |
| O=C(CCc1ccc(=O)[nH]n1)N1CCCC(COc2ccc(F)cc2)C1 (stereo not given) | 12.8 |

| Compound | Percent Effect [%] |
| --- | --- |
| O=C(Cc1ccccn1)N1CCN(CC2CC2)c2ncccc2C1 | 16.7 |
| COc1cccc(C2CC(=O)Nc3nc(N4CCOCC4)sc32)c1OC (stereo not given) | 10.4 |
| Cc1nccn1-c1cc(CNC(=O)C(C)(C)C)ccn1 | 17.5 |
| CNS(=O)(=O)c1ccc(C(=O)N2CCCC2c2ccccc2)o1 (stereo not given) | 18.5 |
| Cc1csc(N2CCN(C(=O)Cc3ccsc3)CC2)n1 | 30.9 |
| CN(Cc1cccc(F)c1)C(=O)CN1CCCC1CCc1ccccc1 (stereo not given) | -3.7 |
| CN(CC1(O)CCCCC1)C1CCCN(Cc2noc(C3CC3)n2)C1 (stereo not given) | 13.6 |
| Cc1cnnn1Cc1ncn2c1CN(Cc1cccs1)CCC2 | 5.13 |
| CC(C)C(=O)NCCNc1nccc(-c2cc(C(=O)O)ccn2)n1 | 20 |
| COCCN1CCC(CN(CC2CCCO2)C(=O)COC)CC1 (stereo not given) | 15.4 |
| CNC(=O)c1ccc(CN2CCC(N(C)Cc3noc(C)n3)C2)cc1 (stereo not given) | 14.1 |
| O=C([C@H]1CN(CCc2ccccc2)C[C@H]2OCC[C@@H]12)N1CCCO1 | 15 |
| O=C(Cc1ccsc1)N1C[C@@H]2CN(Cc3ccoc3)CCO[C@@H]2C1 | 7.69 |
| Cn1c(Cn2cccn2)nnc1C1CCN(Cc2cccnc2N)CC1 | 0 |
| Cc1cc(C)n(CC2CCCCN2CC(=O)Nc2cccnc2)n1 (stereo not given) | 16.1 |
| COCc1nc(C(=O)N2CCCCC2Cn2cccn2)cs1 (stereo not given) | 3.7 |
| Cn1nnc2c1CCN(CC1CC1)C2COCc1ccccc1 (stereo not given) | 14.1 |
| COCC(c1cccc(C(F)(F)F)c1)N(C)C(=O)c1ccncc1 (stereo not given) | 21.9 |
| Cc1ccc(C(=O)NC2CCN(Cc3noc(CC(C)C)n3)CC2)s1 | 1.24 |
| CCN(C(=O)CS(=O)(=O)Cc1cc(Cl)c2c(c1)OCCCO2)C1CC1 | 16.5 |

molecular target: Chromo domain-containing protein 1 (Saccharomyces cerevisiae (strain ATCC 204508 / S288c) (Baker's yeast)) (UniProt P32657); assay: ScCHD-1 Enzyme Inhibition Assay; format: functional; set-up: scale not given: in the data most compounds retested in dose-response had high values; settings: 30 µM
Sequence (P32657 whole entry, the tested form may be a part): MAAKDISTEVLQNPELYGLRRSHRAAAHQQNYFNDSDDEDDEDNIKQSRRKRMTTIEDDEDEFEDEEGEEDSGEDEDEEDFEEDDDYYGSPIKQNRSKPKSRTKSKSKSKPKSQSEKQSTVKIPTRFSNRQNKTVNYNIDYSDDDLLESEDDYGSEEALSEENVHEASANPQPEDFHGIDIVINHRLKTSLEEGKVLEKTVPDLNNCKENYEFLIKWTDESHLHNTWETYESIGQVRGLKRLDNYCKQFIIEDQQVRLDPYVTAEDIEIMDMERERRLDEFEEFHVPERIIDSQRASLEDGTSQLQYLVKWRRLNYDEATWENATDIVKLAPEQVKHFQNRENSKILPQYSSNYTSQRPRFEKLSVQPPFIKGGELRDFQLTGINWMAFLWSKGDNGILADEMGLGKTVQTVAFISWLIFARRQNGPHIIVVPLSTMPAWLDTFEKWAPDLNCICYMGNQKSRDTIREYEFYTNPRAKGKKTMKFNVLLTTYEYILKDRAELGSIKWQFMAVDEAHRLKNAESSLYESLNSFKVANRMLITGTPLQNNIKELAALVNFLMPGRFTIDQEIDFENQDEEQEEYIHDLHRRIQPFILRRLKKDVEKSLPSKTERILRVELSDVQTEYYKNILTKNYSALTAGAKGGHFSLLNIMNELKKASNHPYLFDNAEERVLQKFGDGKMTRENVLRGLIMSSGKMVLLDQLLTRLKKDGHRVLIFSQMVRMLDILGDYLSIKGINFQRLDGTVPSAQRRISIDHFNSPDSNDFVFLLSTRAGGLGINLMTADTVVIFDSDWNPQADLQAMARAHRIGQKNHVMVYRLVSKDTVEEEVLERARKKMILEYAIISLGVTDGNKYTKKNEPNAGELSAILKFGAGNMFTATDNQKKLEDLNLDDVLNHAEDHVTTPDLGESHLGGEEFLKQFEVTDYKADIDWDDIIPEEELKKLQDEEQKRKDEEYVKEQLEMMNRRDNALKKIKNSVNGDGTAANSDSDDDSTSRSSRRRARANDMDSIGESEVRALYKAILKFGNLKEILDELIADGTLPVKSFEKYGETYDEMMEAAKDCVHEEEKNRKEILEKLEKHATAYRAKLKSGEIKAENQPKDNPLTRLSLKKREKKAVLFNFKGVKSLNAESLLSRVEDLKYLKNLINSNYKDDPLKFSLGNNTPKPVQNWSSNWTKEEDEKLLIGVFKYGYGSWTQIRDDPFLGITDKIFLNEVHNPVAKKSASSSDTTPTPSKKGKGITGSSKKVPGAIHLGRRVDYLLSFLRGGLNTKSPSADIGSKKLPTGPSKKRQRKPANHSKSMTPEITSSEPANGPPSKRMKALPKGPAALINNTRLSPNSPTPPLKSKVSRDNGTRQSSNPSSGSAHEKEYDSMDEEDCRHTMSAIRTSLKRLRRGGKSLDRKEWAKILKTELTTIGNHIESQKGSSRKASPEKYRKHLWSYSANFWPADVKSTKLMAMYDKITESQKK

| Compound | Percent Effect [%] |
| --- | --- |
| O=C(c1ccn[nH]1)N1CCCC(n2cncn2)C1 (stereo not given) | -14.9 |
| CN(c1ccncn1)C1CC2(CCN(C(=O)c3cccs3)C2)C1 (stereo not given) | -17.8 |
| CCC1(CO)CCCN(c2ncccc2C#N)C1 (stereo not given) | -3.09 |
| CCN(CC)C(=O)c1ccn(COc2cc(C)cc(C)c2)n1 | -12.1 |
| CCCS(=O)(=O)NCC1CCOc2ccccc2C1 (stereo not given) | 3.34 |
| Cc1ccc(C2CSCCN2C(=O)C2=CCCC2)o1 (stereo not given) | -2.84 |
| CC(C)c1nc(C(=O)N2CCOCC2CC(=O)c2ccco2)c[nH]1 (stereo not given) | 1.37 |
| Cc1nn(C)c(N2CCOCC2)c1CNC1CCc2ccccc2C1 (stereo not given) | -4.44 |
| CNc1nc(C(=O)N2CCCC(c3nccn3CC3CCC3)C2)cs1 (stereo not given) | -6.79 |
| Cc1cc(Nc2nc(C)cs2)nc(C2CCCCN2CCO)n1 (stereo not given) | -23.2 |
| N#Cc1cccc(CN2CC[C@@H]3[C@@H]2CC(=O)N3Cc2cccnc2)c1 | -1.86 |
| O=C(NCCNc1ncccn1)N1CCSCC1 | -9.99 |
| CN(C)CCn1c(=O)oc2ccc(NC(=O)C3CCCO3)cc21 (stereo not given) | -5.1 |
| CC(NC(=O)C1=NN(C)C(=O)CC1)c1ccc(Cl)cc1Cl (stereo not given) | -7.04 |
| CCn1c(=O)nc2n1C(=O)N(c1cccc(Cl)c1)C2 | -7.77 |
| O=C(c1ccc(Cl)o1)N1CCCN(Cc2cscn2)CC1 | -17.3 |
| CC(N(C)Cc1nc2c(cnn2C)c(=O)[nH]1)C(C)(C)C (stereo not given) | -4.7 |
| CCc1noc(C2CCCCN2C(=O)c2nnc3ccccc3n2)n1 (stereo not given) | -14.2 |
| Cc1cccc(N2CCN(C(=O)CN3CCN(CCO)CC3)CC2)c1 | -0.672 |
| O=C(CCc1ccc(=O)[nH]n1)N1CCCC(COc2ccc(F)cc2)C1 (stereo not given) | -1.89 |

| Compound | Percent Effect [%] |
| --- | --- |
| O=C(Cc1ccccn1)N1CCN(CC2CC2)c2ncccc2C1 | -7.07 |
| COc1cccc(C2CC(=O)Nc3nc(N4CCOCC4)sc32)c1OC (stereo not given) | -8.79 |
| Cc1nccn1-c1cc(CNC(=O)C(C)(C)C)ccn1 | -6.75 |
| CNS(=O)(=O)c1ccc(C(=O)N2CCCC2c2ccccc2)o1 (stereo not given) | 1 |
| Cc1csc(N2CCN(C(=O)Cc3ccsc3)CC2)n1 | -10.7 |
| CN(Cc1cccc(F)c1)C(=O)CN1CCCC1CCc1ccccc1 (stereo not given) | 113 |
| CN(CC1(O)CCCCC1)C1CCCN(Cc2noc(C3CC3)n2)C1 (stereo not given) | -3.04 |
| Cc1cnnn1Cc1ncn2c1CN(Cc1cccs1)CCC2 | -3.69 |
| CC(C)C(=O)NCCNc1nccc(-c2cc(C(=O)O)ccn2)n1 | -5.35 |
| COCCN1CCC(CN(CC2CCCO2)C(=O)COC)CC1 (stereo not given) | -9.34 |
| CNC(=O)c1ccc(CN2CCC(N(C)Cc3noc(C)n3)C2)cc1 (stereo not given) | -19.2 |
| O=C([C@H]1CN(CCc2ccccc2)C[C@H]2OCC[C@@H]12)N1CCCO1 | -7.28 |
| O=C(Cc1ccsc1)N1C[C@@H]2CN(Cc3ccoc3)CCO[C@@H]2C1 | 11.3 |
| Cn1c(Cn2cccn2)nnc1C1CCN(Cc2cccnc2N)CC1 | 0.423 |
| Cc1cc(C)n(CC2CCCCN2CC(=O)Nc2cccnc2)n1 (stereo not given) | -6.32 |
| COCc1nc(C(=O)N2CCCCC2Cn2cccn2)cs1 (stereo not given) | 3.28 |
| Cn1nnc2c1CCN(CC1CC1)C2COCc1ccccc1 (stereo not given) | -4.41 |
| COCC(c1cccc(C(F)(F)F)c1)N(C)C(=O)c1ccncc1 (stereo not given) | -14.7 |
| Cc1ccc(C(=O)NC2CCN(Cc3noc(CC(C)C)n3)CC2)s1 | -1.38 |
| CCN(C(=O)CS(=O)(=O)Cc1cc(Cl)c2c(c1)OCCCO2)C1CC1 | -6.8 |
